# Screening results deposited in PubChem by several laboratories.
# 14-3-3 Bad PPI: disrupts binding of bovine 14-3-3 zeta to phospho-Bad peptide; P63103; TR-FRET 14-3-3zeta/Dy647-pBad peptide displacement, 1 h; inhibition, % at 21.7 µM; actives 0.71% (n = 220,000);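 active = inhibition above about 70%, limit read from the data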;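 note: 0% = full 14-3-3 plus peptide FRET controls and 100% = background without 14-3-3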
# Mcl1-Bid inh: disrupts binding of human Mcl-1 to Bid peptide. TR-FRET Mcl-1/Bid-Dy647 peptide binding, 1536-well. inhibition, % at 21.7 µM. actives 0.97% (n = 220,000). AID 1021;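 active = compounds that cut the binding signal by more than half at the single screening dose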;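 note: His-tagged Mcl-1 with europium anti-His antibody binding Bid BH3 peptide; 0% = Mcl-1 plus peptide wells and 100% = peptide-only wells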
# Target sequence (Q07820 whole entry, looked up): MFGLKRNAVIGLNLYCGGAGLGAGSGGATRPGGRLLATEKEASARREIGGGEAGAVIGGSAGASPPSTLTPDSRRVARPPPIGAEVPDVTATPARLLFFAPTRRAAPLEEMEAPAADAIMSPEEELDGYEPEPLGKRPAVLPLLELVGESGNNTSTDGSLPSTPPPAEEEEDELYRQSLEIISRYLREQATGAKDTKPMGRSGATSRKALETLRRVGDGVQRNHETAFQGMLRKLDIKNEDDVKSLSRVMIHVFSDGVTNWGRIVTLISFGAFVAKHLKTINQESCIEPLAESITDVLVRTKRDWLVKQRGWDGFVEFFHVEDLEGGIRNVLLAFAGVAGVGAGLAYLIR
# Mcl1-Noxa inh: Mcl-1/Noxa interaction inhibition; Q07820; TR-FRET Mcl-1/Noxa peptide binding, 2 h; inhibition, % at 21.7 µM; actives 1.5% (n = 220,000); AID 1022;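 active = compounds that cut the protein-peptide binding signal by more than 50% relative to plate controls in a single-dose test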;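 note: His-tagged Mcl-1 with rhodamine Noxa BH3 peptide and terbium anti-His antibody; 0% = Mcl-1 plus Noxa peptide wells and 100% = peptide-only wells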
# Arbovirus inh: arbovirus infection inhibition | arbovirus infection cell-based antiviral screen | inhibition, % at 10 µM | actives 0.37% (n = 200,000) | AID 1251; in the data active = inhibition above about 30%
# Mcl-1 Bim block: disrupts Bim peptide binding to human Mcl-1. actives 0.1% (n = 190,000). inhibition, % at 10 µM. Q07820. Bead-based flow cytometry, Bim peptide-Mcl-1 binding; in the data active = inhibition above about 40%;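 note: 0% = no compound tracer wells and 100% = peptide blocker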
# An asterisk follows results filed as active; i = inactive; x = no result shown; [ ] = remark or other dose. A selection: hits, their analogues and other compounds. The true share with any hit is near 3%.
SMILES,14-3-3 Bad PPI,Mcl1-Bid inh,Mcl1-Noxa inh,Arbovirus inh,Mcl-1 Bim block
CCOc1ccc2cc(/C=C/C(=O)c3ccco3)c(Cl)nc2c1,10,59*,-23,-8,1
CC(C)CNc1nc(Oc2ccc(=O)[nH]n2)nc(N(C)C)n1,91*,-29,-8,-2,-3
Cc1ccc(OC(=O)c2oc3ccc(F)cc3c2C)c(C)c1,-4,-19,1,-9,0
O=C(CCCN1C(=O)/C(=C\c2cccs2)SC1=S)NNC(=O)c1ccncc1,-2,-3,-5,-2,-3
CCOc1ccc2cc(C3CC(c4ccco4)=NN3S(C)(=O)=O)c(Cl)nc2c1 (centres undefined),2,-1,-6,x,x
O=C(Nc1nc2ccc([N+](=O)[O-])cc2s1)c1c(F)cccc1F,-2,-3,12,9,-4
Cc1ccc2c(C(=O)CNc3nncs3)c(C)[nH]c2c1,1,-25,-17,x,x
CCc1[nH]c(=S)c(C#N)c2c1CCCC2,-1,-10,59*,5,-12
Cc1ccc2nc3c(c(Nc4ccc5c(c4)OCCO5)c2c1)CCC3,-17,-18,56*,-20,-5
CC(C)c1onc(C(=O)N(C)C2CCCCC2)c1[N+](=O)[O-],1,-7,-9,6,0
COc1cccc(OC)c1OCCCCCc1c(C)n[nH]c1C,81*,29,22,6,0
Cc1cc(C)c2cc3c(N)c(C(=O)N4CCOCC4)sc3nc2c1,-9,11,20,-4,-2
Cc1nn(Cc2ccccc2Cl)c(C)c1NC(=O)CCCn1nc([N+](=O)[O-])c(Cl)c1C,-4,-8,5,1,-3
CCC(c1nnnn1C(C)(C)C)N1CCN(C2CCCC2)CC1 (centres undefined),-7,-24,0,3,0
O=C(NCC1CCCO1)c1ccc2c(=O)n(Cc3ccc(Cl)cc3)c(=S)[nH]c2c1 (centres undefined),-15,-2,18,-12,-4
CC1(C)CC(=O)C2=C(C1)N(c1ccccc1)C(N)=C(C#N)C2c1cccnc1 (centres undefined),-6,-34,1,2,2
Cn1c(O)c(C2=c3ccccc3=NC2=O)sc1=Nc1ccc(Cl)cc1,2,-5,26,-24,-3
O=C(Nc1ccccc1)Nc1snnc1C(=O)Nc1cccc(O)c1,11,14,42,48*,-2
COc1ccc(NC(=O)CN2C(=O)C(C)Oc3ccccc32)cc1 (centres undefined),-4,1,-2,0,0
COc1cc(-c2nc3ccccn3c2/N=C/c2ccccc2)ccc1O,-26,-20,14,-9,-5
c1ccc(-c2ccc(-c3cn4c(n3)CCC4)cc2)cc1,29,-28,17,0,-3
COc1cc2c(c(OC)c1O)C(=O)CO2,-5,-49,15,x,x
Cc1cccc(C(=O)Nc2scc(CC(C)C)c2C(=O)O)c1,-5,-39,9,65*,-1
Cc1cc(CNC(=S)Nc2cccc(Cl)c2Cl)nn1C,6,-12,2,-1,-2
COc1ccc(/C=C2\C(=O)NC(=S)N2C(=O)c2ccc(C)cc2)cc1,79*[fluorescence artefact?],56*,77*,5,-2
SMILES,14-3-3 Bad PPI,Mcl1-Bid inh,Mcl1-Noxa inh,Arbovirus inh,Mcl-1 Bim block
Nc1nnc(CC(=O)N/N=C/c2cccc(OCCOc3ccccc3)c2)s1,11,51*,-6,-13,0
COc1cccc(OC)c1OCCCCc1c(C)n[nH]c1C,11,16,20,-4,1
CN1C(=O)C(N=Nc2ccccc2C(=O)O)N(C)C1=S (centres undefined),-19,53*,39,21,-1
CCOC(=O)N1CCN(C(=O)c2ccc(CS(=O)(=O)c3ccccc3OC)o2)CC1,-2,-44,59*,7,2
O=C(Cc1c(F)cccc1Cl)Nc1ccon1,-5,83*,3,0,0
Cc1cc(C(=O)COC(=O)c2ccccc2Br)c(C)n1CC1CCCO1 (centres undefined),-1,-52,6,x,x
Cc1ccccc1C(=O)Nc1ccc(C(=O)N/N=C/c2ccc(F)cc2)cc1,14,6,17,-4,-19
Brc1ccc(C2=Nc3cccc4cccc(c34)N2)o1,-13,-34,55*,-10,0
COc1ccc(-c2nn3c(COc4ccccc4)nnc3s2)cc1OC,4,-2,-15,4,-2
Cc1cc(C)n(CCCNCC(O)c2ccccc2)n1 (centres undefined),85*,38,28,2,2
C=CCC1(/C=N/O)CCOC(C)(C)C1 (centres undefined),2,98*,-24,x,x
OCCn1c(Cl)nc2ccccc21,0,-2,-3,-1,-3
O=c1oc2ccccc2cc1-c1csc(Nc2nc3c(F)cccc3s2)n1,27,33,70*,-11,-4
Cc1ccc2c(c1)N(C(C)C(=O)NCc1ccc3c(c1)OCO3)C(=O)CO2 (centres undefined),5,-55,5,x,x
COc1ccc(Br)cc1C(=O)Nc1ccccc1-c1ccccc1,12,-45,-2,13,0
COC(=O)CC1C(=O)NCCN1C(=O)OC(C)(C)C (centres undefined),1,-24,-13,6,0
COc1cccc(OC)c1C(=O)N1CCN(c2c(Cc3ccccc3)c(C)nc3ncnn23)CC1,9,-16,10,8,0
CCc1ccc(C(=O)Nc2ccc(S(=O)(=O)Nc3nc(C)cc(C)n3)cc2)o1,2,2,6,106*,-3
COc1cc(C)ccc1OCCOCCOc1ccc([N+](=O)[O-])cc1,1,-8,-2,3,-4
Cc1ccc(CSC2=NCCN2C(=O)c2ccc(S(=O)(=O)N(C)C)cc2)cc1,-3,-42,-8,2,4
S=C(Nc1ccccc1Cl)N(CCCN1CCOCC1)Cc1ccccn1,-2,-13,10,8,0
COc1ccc(Nc2nc(NCc3ccco3)nc(N/N=C/c3ccc(O)cc3)n2)cc1,-15,-10,29,-2,-5
O=c1c2ccc([N+](=O)[O-])cc2ncn1Cc1ccccc1C(F)(F)F,-13,-13,25,-2,10
CCCC1COC(Cn2cncn2)(c2ccc(C)cc2)O1 (centres undefined),88*,-25,-9,-5,5
COc1cccc(CNC(=O)Cc2nc3nc(C)cc(C)n3n2)c1,-4,-6,11,-12,-8
O=C1COc2ccc(N3C(=O)C=CC3=O)cc2N1,-1,-35,57*,0,-3
CCN1C(=O)/C(=C\c2ccc(-c3ccc([N+](=O)[O-])cc3OC)o2)SC1=Nc1cccc(C(=O)O)c1,60,70*,98*,3,-6
CN(C)c1ccc(C(CNC(=O)c2ccccc2F)c2c[nH]c3ccccc23)cc1 (centres undefined),-1,-2,66*,7,27
COc1ccc(-c2nn3cnnc3s2)cc1OC,-10,53*,-6,4,1
CC(NC(=O)Nc1ccccn1)N1C(=O)C2C3C=CC(C3)C2C1=O (centres undefined),1,-11,-4,-4,48*
